FMDV antiviral: blocks foot and mouth disease virus; FMDV antiviral cell-based qHTS; Potency, µM (doses to about 57.9 µM), for inactives: at the top dose activity change, negative = inhibition, usual class: inhibitors; hit rate 1.2% among 410,000; AID 1159524; calls by dose curve; tested in HEK293T cells; also: read-out not given here; potency is read from the fitted curve at half-maximal effect; nearly all actives have a fitted effect of over 45% in size
VACV mCherry inh: inhibitors of vaccinia virus infection (mCherry reporter signal); hit rate 0.63% among 310,000; AID 720579; Vaccinia virus mCherry reporter infection, fluorescence; Potency, µM (highest dose often 36.5 µM), for inactives: at the highest dose activity change, negative = inhibition, hits mostly inhibitors; calls by dose curve; tested in A549 cells; also: potency is read from the fitted curve at half-maximal effect; nearly all actives have a fitted effect of over 35% in size
Vaccinia Venus: vaccinia inhibition (Venus reporter); Vaccinia virus Venus reporter expression, fluorescence; AID 720580; Potency, µM (series often up to 36.5 µM), inactives show at the top dose activity change, negative = inhibition, usual class: inhibitors; hit rate 0.46% among 330,000; calls by dose curve; tested in A549 cells; also: potency is read from the fitted curve at half-maximal effect; nearly all actives have a fitted effect of over 30% in size
HCV inhibitor: blocks hepatitis C virus; hit rate 3.4% among 340,000; Potency, µM (doses to about 41.8 µM), inactives show at the highest dose activity change, negative = inhibition, most hits filed as inhibitors; Huh7.5.1 HCVcc-Cre infection, luciferase reporter, 44 h; also: potency is read from the fitted curve at half-maximal effect
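Luciferase read-out (15 sec integration) after a 15 min room-temperature substrate step quantifies HCVcc-Cre infection. Cells, 1,000 per well, had compound added 4 h post-plating, then virus at ~0.5 moi, and were cultured 44 h.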
HCMV antiviral: blocks human cytomegalovirus replication; HFF cells, HCMV-luciferase reporter, 72 h; hits give low values; activity change, negative = inhibition, % at 57.5 µM; hit rate 4.5% among 410,000; in the data active = activity change below about -60%; inconclusive = no clear call, values can overlap the other calls; inactive = above about -39%
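Two-dose cell screen: HFF monolayers treated with compounds and infected with luciferase-expressing HCMV at 1 PFU/cell, 72 h at 37C, then lysed for luciferase measurement.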
Sm TGR block: inhibitors of Schistosoma mansoni thioredoxin glutathione reductase; Potency, µM (highest dose often 114 µM), inactives show at the highest dose activity change, negative = inhibition, hits mostly inhibitors; Q962Y6; hit rate 3% among 360,000; purified TGR, DTNB reduction, TNB absorbance 405 nm; also: potency is read from the fitted curve at half-maximal effect; nearly all actives have a fitted effect of over 60% in size
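TGR 20 nM + NADPH 100 uM (dispensed conc.), cpd preinc 15 min RT; start with NADPH (500 uM addition) then DTNB (15 mM addition). Kinetic TNB absorbance, 405 nm filter. Four-parameter Hill fit across titration.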
Starred values were filed as active, the others as inactive; i = inactive; u = inconclusive; x = not tested or not shown; [ ] = another dose, or the depositor's remark. Rows were chosen to be rich in hits. Some 9.3% of all compounds tested hit in one or more screens of this group. Unless noted, calls follow the shape of the dose curve; as a rule, active = well fitted curve in the direction sought with a large enough effect; inconclusive = small, poorly fitted or top-dose-only effect, or another doubt; inactive = no such curve, though single readings can be large; an effect the other way counts as inactive or inconclusive. % is scaled to controls: 0 for no effect and ±100 for the full control effect.

SMILES	FMDV antiviral	VACV mCherry inh	Vaccinia Venus	HCV inhibitor	HCMV antiviral	Sm TGR block
Clc1ccccc1-c1nnc2sc(-c3cccs3)nn12	33%	x	x	19%	22	-6%
Oc1ccc2ccccc2c1C=NC1CCCCC1	9%	u	-3%	-4%	-29	40µM*
COc1ccc(NC(=O)/C(Cl)=C(/Cl)S(=O)Cc2ccccc2Cl)cn1 (stereo unspecified)	3.2µM*	2µM*	2.8µM*	2.8µM*	x	0.089µM*
COc1ccc(CCNc2nc(=S)[nH]c3cc(OC)c(OC)cc23)cc1OC	u	0%	-22%	u	u	0%
Cc1cc(C)cc(N2C(=O)CC(Sc3ncn[nH]3)C2=O)c1 (stereo unspecified)	-1%	-18%	-6%	0%	-3	0.5µM*
COc1ccc2cc3cc(C(=O)NCCc4ccc(OC)c(OC)c4)oc3nc2c1	8.9µM*	-12%	u	u	-30	5%
Cn1cnnc1SCC(=O)c1ccc(OC(F)F)cc1	4%	x	x	8%	-78*	-14%
CC(C)S(=O)(=O)c1oc(-c2cccs2)nc1S(=O)(=O)c1ccc(F)cc1	22µM*	-18%[7.34 µM]	-13%[7.34 µM]	x	-102*	0.89µM*
COC(=O)C1=C(C)NC(=O)NC1c1ccc(-c2ccc(Cl)cc2)o1 (stereo unspecified)	-27%	-5%	-16%	8.9µM*	u	14µM*
COc1ccc(C2C=C(c3ccc(F)cc3)Nc3nc(-c4ccc(Cl)cc4)nn32)cc1 (stereo unspecified)	u	u	u	x	-101*	1%
Cc1ccc(/C=N/NC(=O)c2nnn(-c3nonc3N)c2CSc2ccc(Cl)cc2)cc1	0%	u	u	-10%	46	-1%
Cc1cc(C(=O)Cn2ncc(Cl)c(Cl)c2=O)c(C)n1CC(F)(F)F	u	u	14µM*	u	-100*	45µM*
CC(=O)c1c(C)n(-c2cccc(Cl)c2)c2ccc(OC(=O)c3ccccc3)cc12	-28%	-6%	-4%	x	-7	1%
COc1ccc(OCC(=O)Nc2nc3c(s2)CCCC3)cc1	10%	x	x	u	u	-1%
O=C(Nc1nc(-c2ccccn2)cs1)c1ncc(Cl)c(Cl)c1Cl	-24%	x	-9%	-10%	-6	-1%
Cc1ccc(S(=O)(=O)CCC(=O)Nc2cc(Cl)ccc2-n2cncn2)cc1	-21%	-12%	-9%	1%	-10	18µM*
Cc1ccccc1C(=O)Nc1ccc2c(C#N)c3nc4ccccc4nc3n2c1	u	67%	271%	1%	-65*	-25%
Cc1cccc2cc(CN(Cc3cccs3)Cc3nnnn3Cc3ccccc3)c(=O)[nH]c12	x	-30%	u	10µM*	u	4%
O=C(COC(=O)c1ccc2c(c1)OCCO2)Nc1cc(S(=O)(=O)N2CCOCC2)ccc1Cl	-13%	i	-8%	-8%	-39	-3%
COc1ccc(-n2c(N)c(C(=O)NCc3ccco3)sc2=S)cc1	-12%	-12%	-10%	6%	-2	-1%
CC1CCCN(CCOCCOc2ccc(Br)cc2Cl)C1 (stereo unspecified)	u	i	-23%	u	-64*	7%
O=C(NCCCN1CCCC1=O)c1cc(S(=O)(=O)N2CCOCC2)c(Cl)cc1Cl	-13%	i	-3%	3%	10	-2%
COc1ccc(OC)c(NC(=O)CC2SC(=NCc3ccccc3)NC2=O)c1 (stereo unspecified)	-13%	-12%	-18%	u	45	6%
CC(C)C[C@@H](CC#N)N1CCN(CCc2ccccc2)CCC1=O	-7%	-9%	-5%	21%	-1	0%
COc1ccc(OC)c(NS(=O)(=O)c2ccc(NC(=O)C3COc4ccccc4O3)cc2)c1 (stereo unspecified)	x	u	u	u	u	-23%
SMILES	FMDV antiviral	VACV mCherry inh	Vaccinia Venus	HCV inhibitor	HCMV antiviral	Sm TGR block
Cc1nc(-c2ccc(-n3nncc3-c3ccco3)cc2)cs1	-16%	i	4%	u	-16	50µM*
CCCCS(=O)(=O)c1oc(-c2ccc(F)cc2)nc1S(=O)(=O)c1ccccc1	32µM*	-19%[7.34 µM]	-17%[7.34 µM]	x	-99*	0%
Cn1c(=O)[nH]c2c(nc(-c3ccc(Cl)cc3)n2C)c1=O	-3%	i	-3%	5%	5	4%
O=C(NC1CCCCCC1)c1cccc(S(=O)(=O)N2CCOCC2)c1	8%	i	-18%	-6%	13	x
O=C(Nc1ccc2nc3n(c(=O)c2c1)CCCC3)c1ccccc1F	48%	x	x	-14%	0	5%
C=CCNC(=O)CN1CCC(c2nc3ccccc3[nH]2)CC1	11%	x	x	12%	11	u
O=C(N/N=C/c1ccc(-c2ccccc2Cl)o1)c1ccccc1	28%	-2%	-14%	13µM*	-33	9%
Nc1ncc(Br)cc1S(=O)(=O)NCCC(=O)NCCc1ccccc1	58%	x	x	12%	-21	-27%
CCN(CC)S(=O)(=O)c1ccc2c(c1)N(CC(=O)NCCCN1CC(C)CC(C)C1)C(=O)CO2 (stereo unspecified)	0%	x	x	9%	-18	-2%
O=C(Nc1ccc(Oc2cccc(C(F)(F)F)c2)nc1)c1cccs1	u	1%	9%	u	-61*	11%
c1ccc(Oc2nc(-c3ccccn3)nc3ccccc23)cc1	-9%	u	u	7.9µM*	u	-13%
CCNC(=S)N/N=C/c1ccccc1[N+](=O)[O-]	-9%	-7%	-7%	1%	-4	1%
COc1cccc(C(=O)Oc2c(Br)cc(Br)cc2/C=N/NC(=O)c2cc(C)[nH]n2)c1	-8%	u	u	u	-97*	3%
O=C(O)c1cc(NC(=O)C2CCCO2)cc(C(=O)O)c1 (stereo unspecified)	-7%	x	x	0%	-3	-21%
CCc1ccc(C2=NN(CCC(=O)NCCc3ccc(Cl)cc3)C(=O)CC2)cc1	-15%	-10%	-9%	x	27	5%
Cc1cc(Br)ccc1SCC(=O)Nc1cccnc1	-19%	-4%	-14%	10%	-19	-14%

Source: PubChem (National Center for Advancing Translational Sciences (NCATS))
